This is one part of a sample in which hits are shown more often than they occur.
Pf Dd2 growth – qHTS Primary assay for Inhibitors of Plasmodium falciparum Dd2 growth in vitro; P. falciparum Dd2 growth, SYBR Green, 72 h; Potency, µM (titrated, usually from 28.9 µM), for inactives: top-dose activity, negative = inhibition, most hits filed as inhibitors; hit rate 4.3% among 120,000; active means well fitted inhibition curve with a large enough effect;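 further: plate controls were DMSO vehicle for no effect and reference drug for full effect; nearly all actives have a fitted effect of over 65% in size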
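Readout: SYBR Green fluorescence, 485 nm excitation, 535 nm emission, after ~16 h lysis at 37C. Before that, Dd2-infected red cells (2.5% hematocrit) grew 72 h with compound, 29 uM top final concentration.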
Numbers without * were called inactive; ! = not confirmed by another sample; [ ] = another dose, or the depositor's remark. Potency means the concentration at half of the fitted maximal effect.

For CC(C)CCC(=O)N1CC(C(=O)N(C)C)C2(CCOCC2)C1 (configuration not stated) the results were Pf Dd2 growth 7%.
For COc1ccccc1N1CCN([C@@H]2[C@H](O)[C@H](CO)O[C@@H]2CNC(=O)c2ccccc2)CC1 the results were Pf Dd2 growth 13%.
COc1ccc2c(Sc3ccccc3)c(C(=O)NCCCN3CCCCC3)[nH]c2c1 was read as Pf Dd2 growth 11µM*.
`COc1ccccc1-c1ccc(CN2CCCC(c3nc4ccc(C)cc4c(=O)[nH]3)C2)cc1` (configuration not stated) gave Pf Dd2 growth 7.9µM*!.
`CCCNC(=O)C1c2ccccc2C(=O)N(C2CCCCC2)C12CCCCC2` (configuration not stated) gave Pf Dd2 growth inactive.
For O[C@H]1CC[C@@H](Cc2cc(-c3ccccc3)on2)O[C@@H]1CNC1CCNCC1 the results were Pf Dd2 growth -1%[44.1 µM].
Screening CCOC(=O)c1c(NC(=O)c2ccc(OC)c(OC)c2)sc2c1CCCCC2 returned Pf Dd2 growth 2%.
For CCOc1ccc(Nc2sc(C(=O)c3cccc(OC)c3)c(N)c2S(=O)(=O)c2ccccc2)cc1 the results were Pf Dd2 growth inactive.
Screening CC(C)(O)C#Cc1ccc(CN2CCCC(CCC(=O)Nc3ccccc3F)C2)s1 (configuration not stated) returned Pf Dd2 growth -7%.
`CC(=O)Nc1ccc(NC(=O)Cn2cccc2-c2nc(-c3ccccc3)no2)cc1` gave Pf Dd2 growth 24%.
For CN1CC(=O)N(C2CCCNC2)Cc2c(NCC(C)(C)C)ncnc21 (configuration not stated) the results were Pf Dd2 growth 10%.
For COc1ccccc1-c1noc(-c2nnn3c2COC(c2ccc(F)cc2)C3)n1 (configuration not stated) the results were Pf Dd2 growth inactive.
CCCn1c2ccccc2c2cnn(CC(=O)N3CCCC(C)C3)c(=O)c21 (configuration not stated) was read as Pf Dd2 growth -11%.
For C[C@H]1[C@@H]2[C@@H](O)C([C@H](C)C(=O)NCCN3CCOCC3)CC[C@@]2(C)CC[C@@H]1NC(=O)CC(C)(C)C (some centres not stated) the results were Pf Dd2 growth -2%.
`Cc1cc(N2CCCCC2)nc2ccc(NC(=O)CCC(=O)N3CCN(c4ccccc4)CC3)cc12` gave Pf Dd2 growth -26%.
Screening O=C(O)Cn1ccc2cc(OCCc3cccc(-c4ccc(F)cc4)c3)cnc21 returned Pf Dd2 growth -23%[44.1 µM].
CC(Oc1ccc(CN2CCN(CCS(C)(=O)=O)CC2)cc1)C(=O)O (configuration not stated) was read as Pf Dd2 growth 4%.
`COc1ccc2[nH]c3c(c2c1)CCNC31CCN(C(=O)c2ccsc2)CC1` gave Pf Dd2 growth -23%.
`O=C(Nc1cccc(F)c1)c1cnc2c(c1)N(C(=O)Cc1cccc(C(F)(F)F)c1)CCC2` gave Pf Dd2 growth 11µM*.
Cc1nn2c(c1-c1ccccc1[S+](C)(=O)[O-])N(Cc1ccccc1F)CCC2 was read as Pf Dd2 growth inactive.
Screening CCNc1cc(N2CCC(CCC(=O)N(CC)CC)CC2)ncn1 returned Pf Dd2 growth -1%.
For COc1ccc(NC(=O)C2CC(=O)N(c3n[nH]c4ccccc34)C2)cn1 (configuration not stated) the results were Pf Dd2 growth -12%.
Screening CC[C@H]1CN(S(=O)(=O)c2c(C)noc2C)CC[C@H]1CC(=O)N1CCC(C(=O)OC)CC1 returned Pf Dd2 growth -10%.
Screening O=C(CC[C@H]1NC(=O)c2ccccc2NC1=O)NCCc1ccncc1 returned Pf Dd2 growth 6%.
`O=C(CN1C(=O)C2(SCC(=O)N2c2ccccc2)c2ccccc21)NCc1ccccc1` (configuration not stated) gave Pf Dd2 growth -14%.
`CC(C)CCC(=O)N1CCC2(CC1)Nc1ccccc1NC2=O` gave Pf Dd2 growth -15%.
`CCC(=O)N1CCc2cc(S(=O)(=O)NC(C(=O)NCc3ccccc3Cl)C(C)C)ccc21` (configuration not stated) gave Pf Dd2 growth inactive.
`CCCc1cnc2c(c1SCC(=O)Nc1cccc(C)c1C)c(=O)n(C)c(=O)n2C` gave Pf Dd2 growth 1%.
COc1cccc(N2C(=O)NC(=NC3CCCCC3)C23CCCN(C(=O)c2ccccc2F)C3)c1 (configuration not stated) was read as Pf Dd2 growth 49%.
O=C(Nc1ccccc1F)N1CCC(N2C(=O)C3(CCCCC3)C2c2ccncc2)CC1 (configuration not stated) was read as Pf Dd2 growth 4.5µM*.
For Cc1cccnc1CN(C)c1cc(C2CC(O)C2)ncn1 (configuration not stated) the results were Pf Dd2 growth 13%.
For CN(C)C(=O)c1ccc(-c2ccc3ncn(-c4ccc(F)cc4F)c(=O)c3n2)cc1 the results were Pf Dd2 growth inactive.
Screening CCc1ccc(NC(=O)CN2C(=O)C3(SCC(=O)N3c3ccccc3)c3ccccc32)cc1 (configuration not stated) returned Pf Dd2 growth 11µM*.
`COC[C@@H]1[C@H](C(=O)NCCCc2ccccc2)CCC(=O)N1C` gave Pf Dd2 growth 10%.
O=C(CC1CCOC2(CCN(S(=O)(=O)Cc3ccccc3)CC2)C1)N1CCOCC1 (configuration not stated) was read as Pf Dd2 growth 9%.
`Cc1[nH]ncc1CNC(=O)C1(Cc2ccccc2)CCCCC(=O)N1` (configuration not stated) gave Pf Dd2 growth -13%.
`Cc1ccc(S(=O)(=O)N(C)CC2CCOCC2)cc1C` gave Pf Dd2 growth 6%.
`Cc1cccnc1NCCNC(=O)c1cc(S(N)(=O)=O)ccc1F` gave Pf Dd2 growth -1%.
For CC(C)CN(CC(C)C)CC(O)Cn1cc(/C=C/C(=O)c2ccccc2)c2ccccc21 (configuration not stated) the results were Pf Dd2 growth 2.5µM*.
Screening Cc1ccc(-c2nc3n(n2)C(c2ccccc2C)C=C(c2ccc(Cl)cc2)N3)cc1 (configuration not stated) returned Pf Dd2 growth 5µM*.
Screening Cn1ccnc1CN1CCOC[C@H]1c1ncc(-c2cccc(Cl)c2)[nH]1 returned Pf Dd2 growth 5µM*.
`Cn1c(CO[C@H]2CN(C(=O)C3CCOCC3)C[C@H]2F)nc2ccccc21` gave Pf Dd2 growth -1%[44.1 µM].
For COc1ccc(-c2nc(C(C)C)nc3c2CCN(C(C)=O)CC3)cc1 the results were Pf Dd2 growth inactive.
Screening CN(C)C1CCN(Cc2cc3cc4c(cc3nc2-c2ccc(Cl)cc2)OCO4)C1 (configuration not stated) returned Pf Dd2 growth 11µM*.
CC(=O)N1CCC(N[C@H]2C[C@@H](Cc3cc(CN4CCOCC4)on3)C2(C)C)CC1 was read as Pf Dd2 growth 5%[44.1 µM].
CCOC(=O)CCNC(=O)N1CCC[C@H](n2c(=O)n(CC3CC3)c3cccnc32)C1 was read as Pf Dd2 growth -15%.
Screening Cc1nc(CCNC(=O)C2CCCC2)no1 returned Pf Dd2 growth -7%.
For CN(C)C(=O)c1cc(-c2ccc(S(C)(=O)=O)cc2)c2cnn(C)c2n1 the results were Pf Dd2 growth 8%.
For CN1CCN(C(=O)Cc2c[nH]c3ncc(-c4cccc(O)c4)cc23)CC1 the results were Pf Dd2 growth -8%[44.1 µM].
`O=C(CN1C(=O)NC2(CCOCC2)C1=O)Nc1ccc(Cl)cc1F` gave Pf Dd2 growth 19%.
Screening CCOC(=O)c1ccc(NC(=O)N2Cc3[nH]cnc3C[C@H]2c2nc(-c3ccc(C)cc3)no2)cc1 returned Pf Dd2 growth -8%.
For O=C1CCN(S(=O)(=O)c2ccccc2)CCCN(C(=O)c2cc3ccccc3[nH]2)CCN1 the results were Pf Dd2 growth -26%.
Screening CC(=O)Nc1ccc(S(=O)(=O)N2CCN3C(=O)CN(C)C(=O)C3C2)cc1 (configuration not stated) returned Pf Dd2 growth -13%.
Screening O=C(Nc1ccccc1)N1CCC(Oc2ccccc2-c2nc(-c3cnccn3)no2)C1 (configuration not stated) returned Pf Dd2 growth inactive.
O=C(Nc1cccc(Cl)c1)C1CCc2sc(C(=O)N3CCCC3)cc2C1 (configuration not stated) was read as Pf Dd2 growth inactive.

Compound activity as filed in PubChem.
